Screens (PubChem)
TDP1 block: qHTS Assay for Inhibitors of Tyrosyl-DNA Phosphodiesterase (TDP1); AID 485290, 2010; Potency, µM (series often up to 130 µM), inactives show at the top dose activity change, negative = inhibition, usual class: inhibitors; recombinant TDP1, AlphaScreen DNA substrate cleavage; 350,000 compounds, 0.28% hits; Tyrosyl-DNA phosphodiesterase 1 (Homo sapiens), Q9NUW8; further: potency means the concentration at half of the fitted maximal effect; nearly all actives have a fitted effect of over 40% in size
Target sequence (Q9NUW8 whole entry, looked up): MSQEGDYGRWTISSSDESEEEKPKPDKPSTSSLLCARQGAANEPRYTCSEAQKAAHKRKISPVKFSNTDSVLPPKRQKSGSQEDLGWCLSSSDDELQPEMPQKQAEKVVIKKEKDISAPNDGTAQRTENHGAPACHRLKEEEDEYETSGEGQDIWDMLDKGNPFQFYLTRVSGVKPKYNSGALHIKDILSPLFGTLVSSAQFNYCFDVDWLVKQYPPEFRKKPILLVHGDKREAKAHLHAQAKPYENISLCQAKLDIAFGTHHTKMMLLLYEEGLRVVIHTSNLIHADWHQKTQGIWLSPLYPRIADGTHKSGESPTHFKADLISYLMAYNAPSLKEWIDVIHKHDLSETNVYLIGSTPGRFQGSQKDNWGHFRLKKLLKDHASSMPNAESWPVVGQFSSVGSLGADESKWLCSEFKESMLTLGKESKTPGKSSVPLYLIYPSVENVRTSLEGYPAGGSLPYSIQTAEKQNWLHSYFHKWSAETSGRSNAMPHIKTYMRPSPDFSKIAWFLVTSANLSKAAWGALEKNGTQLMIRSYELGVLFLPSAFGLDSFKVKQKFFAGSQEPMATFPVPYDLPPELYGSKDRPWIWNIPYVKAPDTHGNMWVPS
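Tdp1 1 nM final; 15 min RT w/ cpd; substrate 15 nM, 5 min; beads 10 ug/ml, 10 min; AlphaScreen read. Neg ctrl: no enzyme.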
Giardia kill: Small Molecules that selectively kill Giardia lamblia: qHTS; 340,000 compounds, 0.15% hits; AID 540267, 2011; activity change, % at 7.66 µM, hits read low; Giardia lamblia trophozoite viability; in the data active means activity change below about -80%; inconclusive means between about -30% and that limit;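 further: parasites exposed to compound for two days anaerobically before the ATP read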
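Media and compound were dispensed first, then trophozoites at 100 cells/well; plates sat 48 hrs at 37 deg C without oxygen before ATP luminescence reagent was added and read after 15-30 min at room temperature.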
IL1B secr inh: qHTS for Inhibitors of Inflammasome Signaling: IL-1-beta AlphaLISA Primary Screen; THP-1 LPS/ATP IL-1B secretion, AlphaLISA, 16 h; stronger effect = lower value; activity change, % at 57.5 µM; 360,000 compounds, 4.7% hits; AID 743279, 2014; in the data active means activity change below about -50%; inconclusive means mostly about -30% to -49%
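THP-1 cells pretreated 1 hr with compounds (up to 57.5 uM final), then stimulated with LPS (250 ng/mL final) plus ATP (1.25 mM final); secreted IL-1B measured by AlphaLISA after 16 hr, decreased signal indicating inhibition.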
TDP1 cell noCPT: qHTS for Inhibitors of human tyrosyl-DNA phosphodiesterase 1 (TDP1): qHTS in cells in absence of CPT; Potency, µM (series often up to 46.2 µM), for the others: top-dose activity change, negative = growth inhibition, usual class: inhibitors; DT40 Tdp1-/- hTDP1 cells, no CPT, ATP luminescence, 48 h; 420,000 compounds, 15% hits; AID 686978, 2013; further: potency means the concentration at half of the fitted maximal effect; nearly all actives have a fitted effect of over 55% in size
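Stably hTDP1-transfected Tdp1-null chicken DT40 cells were treated with library compounds minus camptothecin and grown for at least 48 hr at 37 °C, after which cellular ATP was quantified by luminescence.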
ELG1 DNA repair: qHTS screen for small molecules that inhibit ELG1-dependent DNA repair in human embryonic kidney (HEK293T) cells expressing luciferase-tagged ELG1. HEK293T ELG1-luciferase reporter, luminescence, 16 h; DNA damage induced by 5-fluorouridine. Potency, µM (titrated, usually from 46.1 µM), for the others: at the top dose activity change, negative = inhibition, most hits filed as inhibitors. 330,000 compounds, 2.3% hits; further: potency means the concentration at half of the fitted maximal effect; nearly all actives have a fitted effect of over 55% in size
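Step one: seed 2,000 cells per well. Step two: pin-transfer compound or DMSO alongside 5-fluorouridine. Step three: incubate 16 hr, 37 °C, 5% CO2. Step four: add ONE-Glo, wait 30 min, read luminescence.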
TDP1 cell CPT: qHTS for Inhibitors of human tyrosyl-DNA phosphodiesterase 1 (TDP1): qHTS in cells in presence of CPT; Potency, µM (series often up to 46.2 µM), for inactives: at the highest dose activity change, negative = growth inhibition, actives largely listed as inhibitors; chicken DT40 Tdp1-/-;hTDP1 cells + 20 nM CPT, ATP luminescence, 48 h; 420,000 compounds, 12% hits; further: potency means the concentration at half of the fitted maximal effect; nearly all actives have a fitted effect of over 55% in size
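Chicken DT40 Tdp1-/- cells stably complemented with human TDP1 were seeded at 400 cells/well in medium containing 20 nM camptothecin, exposed to pin-transferred compounds, and grown at 37 °C for at least 48 hr. Viability was read as ATP luminescence.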
An asterisk follows results filed as active; ? = inconclusive; nt = no result given; [ ] = remark or other dose. Compounds with a hit are over-represented: about 19% of the library has one in this group of screens. Unless noted, the call rests on the fitted dose curve; in most records, active means well fitted curve in the direction sought with a large enough effect; inconclusive means small, poorly fitted or top-dose-only effect, or another doubt; inactive means no such curve, though single readings can be large; an effect the other way counts as inactive or inconclusive. On the % scale 0 is the no-effect control and ±100 the full control effect.

SMILES	TDP1 block	Giardia kill	IL1B secr inh	TDP1 cell noCPT	ELG1 DNA repair	TDP1 cell CPT
CC(C)Nc1nc(Nc2ccc(C#N)cc2)c2sccc2n1	nt	nt	-1	26µM*	nt	15µM*
COc1cc(C(=O)NCC2CCCO2)ccc1OCc1ccccc1Cl (centres undefined)	2%	-5	0	?	?	-30%
CC(C)NC(=O)CN1C(=O)CCn2nc(-c3cn(C)c4ccccc34)cc21	7%	nt	nt	-8%	nt	-12%
Cc1cc(OCC[N+]2(C)CCCCC2)nc2ccccc12	-2%	-27	4	21µM*	-28%	?
Cc1cccc(CC(C)NC(=O)c2oc3c(F)cccc3c2C)n1 (centres undefined)	nt	23	-1	10µM*	?	?
COc1cccc(NC(=O)c2c(C(=O)Nc3ccccc3)sc3nc(C)cc(=O)n23)c1	0%	nt	nt	-2%	nt	-21%
COc1ccc(-c2c(NC(=O)c3ccco3)oc3c(C)cccc3c2=O)cc1OC	4%	-27	-20	?	-3%	?
CSc1nc(N)c(C(=O)NC2CCCCC2)s1	4%	-22	-6	?	?	-26%
Cc1cc(C)c(C(=O)/C=C/c2ccc(C(C)C)cc2)c(=O)[nH]1	6%	-4	-117*	16µM*	21µM*	23µM*
O=C(Nc1ccccc1)N1CC[C@@]2(CCCN(C(=O)c3cnccn3)C2)C1	nt	nt	nt	-4%	nt	-7%
O=C(/C=C\Nc1ccc(Cl)cn1)c1ccc(Br)cc1	5%	-6	-20	-2%	?	-6%
O=C(Cn1ncc(Cl)c(Cl)c1=O)N1CCN(Cc2ccccc2)CC1	4%	18	-3	3.3µM*	?	3.3µM*
O=[N+]([O-])c1cccc(COc2ccccc2CN2CCOCC2)c1	nt	-13	-12	?	nt	?
Cc1cc(C)c2nc(N3CCN(C(=O)c4cccs4)CC3)sc2c1	nt	-7	-70*	?	?	8%
Cc1c(NC(=S)NC(NC(=O)CC(C)C)C(Cl)(Cl)Cl)c(=O)n(-c2ccccc2)n1C (centres undefined)	1%	1	10	2%	-3%	15%
Cc1cccc(NC(=O)c2cc(NC(=O)C3CCCCC3C(=O)O)ccc2N2CCCCC2)c1 (centres undefined)	3%	8	-8	0%	-4%	-3%
Cc1nc(-c2ccc(F)cc2)c(CC(=O)N2CCN(S(=O)(=O)c3cccc(F)c3)CC2)s1	nt	14	-2	15µM*	?	21µM*
CCOC(=O)c1c(-c2ccccc2)csc1NC(=O)CSc1ccccc1	5%	-1	3	?	-1%	-20%
O=C(NCCc1nc2ccccc2[nH]1)/C(=C/c1ccc2c(c1)OCO2)NC(=O)c1ccc(Cl)cc1Cl	5%	-4	-99*	?	?	?
COC(=O)c1sc(NC(=O)c2ccc([N+](=O)[O-])o2)c(C#N)c1C	4%	-93*	?	6.5µM*	4.6µM*	9.2µM*
O=C(CN1CCN(c2ccccn2)CC1)Nc1cccc(S(=O)(=O)N2CCCC2)c1	1%	-8	2	16µM*	-14%	?
CCOc1cccc(C2c3c(oc4ccccc4c3=O)C(=O)N2c2nc(C)c(C(=O)OC)s2)c1 (centres undefined)	0%	nt	nt	1%	nt	10%
C/C(=N\Nc1ccc([N+](=O)[O-])cc1)c1ccc(O)cc1	5%	-2	-61*	?	?	?
CS/C(=N/S(=O)(=O)c1ccc(C)cc1)c1ccccc1	3%	-5	-55*	-3%	-4%	17%
CCc1ccc([C@@H]2C[C@H]3[C@@H](CN2S(=O)(=O)c2ccc(C)cc2)C(=O)C[C@@H](c2ccccc2F)N3S(=O)(=O)c2ccc(C)cc2)cc1	nt	nt	5	?	nt	-25%
SMILES	TDP1 block	Giardia kill	IL1B secr inh	TDP1 cell noCPT	ELG1 DNA repair	TDP1 cell CPT
CCN(c1cccc(C(F)(F)F)c1)S(=O)(=O)c1ccc2c(c1)CCN2C(=O)C1CC1	0%	1	?	16µM*	?	16µM*
CCOC(=O)C1CCCN(C(=O)c2nn(-c3ccc(C)cc3)c(=O)n(C)c2=O)C1 (centres undefined)	4%	nt	nt	-5%	nt	-15%
Cc1c(C(=O)c2ccccc2)c2ccccn2c1CCc1ccccn1	6%	-2	-74*	-21%	?	?
Cc1cc(/C=N/NC(N)=S)c(C)n1-c1ccc(Br)cc1	13%	-10	1	8.2µM*	?	2.9µM*
CN1CCN(CC(=O)c2cc(C(C)(C)C)c(O)c(C(C)(C)C)c2)CC1	nt	15	-24	-29%	-14%	?
CCOc1ccc(C(=O)CCC(=O)N(CC)CC(=O)NCc2ccc(Cl)cc2)cc1	4%	-3	19	?	2%	-10%
O=C(NC1=NCCS1)c1cccc(OC(F)F)c1	1%	6	-2	15%	?	-5%
Cc1ccc(NC(=S)N2CCCN(Cc3ccc(F)cc3)C2)c(C)c1	6%	-12	-22	21µM*	-3%	?
Cc1ccc(NC2=NC(c3ccc(F)cc3)n3c(nc(C)cc3=O)N2)c(C)c1 (centres undefined)	nt	-12	0	-5%	0%	2%
C=CCNc1nc(C(=O)OCC(=O)c2ccc(Cl)cc2)cs1	-4%	-22	7	-13%	29%	14%
CCCC#Cc1cnc2c(c1)C(=O)N([C@H](C)CO)C[C@@H](C)[C@H](CN(C)S(=O)(=O)c1cccc(OC)c1)O2	nt	nt	?	10µM*	nt	?
CCN(CC)C(=O)CSc1nc2ccccc2c(=O)n1CCC(=O)NCc1ccc(F)cc1	-6%	-12	2	18%	12µM*	-2%
CCCCN(C)C(=O)c1ccc2c(c1)N(Cc1ccc(F)cc1)C(=O)c1ccccc1S2(=O)=O	5%	nt	nt	16µM*	nt	16µM*
Cc1ccc(S(=O)(=O)N2CCN(c3nc(-n4ccnn4)nc4ccccc34)CC2)cc1	nt	nt	nt	16µM*	nt	13µM*
Cc1nc2nc(SCC(=O)NCCc3ccc(Cl)cc3)nn2c(C)c1Cc1c(F)cccc1Cl	5%	nt	nt	-24%	nt	-7%
